High-throughput results deposited in PubChem by The Scripps Research Institute Molecular Screening Center.
NCOA1 inh: inhibits human SRC1 coactivator; Q15788; inhibition, % at 3.6 µM; 360,000 tested, 0.12% active; HEK293 GAL4-SRC1 luciferase reporter, luminescence;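 active = inhibition above the campaign mean plus 3 SD, with each screening campaign given its own cutoff, cut at about 60% in these data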
NR5A2 inv ag: inverse agonists of human LRH-1 (NR5A2). O00482. HEK293T StAR-luciferase reporter, LRH-1 transfected, 24 h. inhibition, % at 3.6 µM. 360,000 tested, 0.13% active. AID 602396;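 active = inhibition above the mean inhibition of all tested compounds plus 3 SD, cut at about 73% in these data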
NR2F2 inh: NR2F2 (human) inhibition, primary screen. inhibition, % at 8.6 µM. 370,000 tested, 0.7% active. HEK293T NGFI-A luciferase reporter, luminescence. P24468;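 active = inhibition above a per-plate cutoff, mean inhibition of test wells between control levels plus 3 SD, cut at about 38% in these data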;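 note: cells cotransfected with COUP-TFII expression vector driving the NGFI-A reporter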
SRC3 inh: inhibitors of human steroid receptor coactivator 3 (SRC3); 360,000 tested, 0.17% active; inhibition, % at 3.6 µM; HEK293 GAL4-SRC3 luciferase reporter, luminescence;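 active = inhibition above a per-campaign cutoff, the mean of all compounds plus 3 SD, cut at about 60% in these data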;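 note: higher means less SRC3-driven luciferase light from the GAL4 reporter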
NCOA2 inhibitor: inhibits human steroid receptor coactivator 2; Q15596; HEK293 GAL4-SRC2 luciferase reporter, luminescence; inhibition, % at 9 µM; 370,000 tested, 0.17% active;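 active = inhibition above the mean inhibition of all tested compounds plus 3 SD, set per campaign, cut at about 52% in these data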
GalR3 antag: blocks the human galanin receptor 3. inhibition, % at 3 µM. O60755. AID 651719. HEK293 GalR3-CNG cAMP membrane potential fluorescence; galR3 body fused to GalR1 C-terminus. 360,000 tested, 0.44% active;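 active = inhibition above the screen-wide average plus 3 SD, cut at about 13% in these data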;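 note: forskolin and galanin both at EC90 stimulate the cells; cAMP rise reported by CNG channel membrane potential dye signal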
A number is an active result; n = inactive; x = no result given. This is a sample that favours compounds with a hit; in the whole collection about 1.1% have one here.

SMILES	NCOA1 inh	NR5A2 inv ag	NR2F2 inh	SRC3 inh	NCOA2 inhibitor	GalR3 antag
CC(C)(C)C(=O)/C(=C/c1ccncc1)n1cncn1	n	n	n	62.7	71.9	n
CC(C)CC(=NNC(=O)c1ccncc1)c1cc(Cl)ccc1O	n	n	n	71	n	n
C[C@H]1[C@@H](O)CC[C@@]23CCCN2C(=O)CCC[C@@H]13	x	x	n	x	x	x
CCn1c(SCC(=O)Nc2nc(-c3ccc(C)cc3)cs2)nnc1-c1ccccc1O	n	n	47.5	n	n	n
CC(=Cc1ccccc1)C=C1SC(=S)N(CCCC(=O)Nc2ccc(C(=O)O)cc2)C1=O	n	n	n	n	n	n
COCc1ccc(C(=O)Nc2cccc(S(=O)(=O)N(C)c3ccccc3)c2)cc1	n	n	n	n	n	n
COc1ccc(-c2nc(CS(=O)CC(=O)NCc3ccco3)c(C)o2)cc1 (stereo unspecified)	n	n	n	n	n	x
Cc1nc2nc(-c3ccc(F)cc3)cn2nc1C	n	n	n	n	n	n
COc1ccc2c(c1)-c1c(ssc1=S)C(C)(C)N2C(=O)CSC1=NCCS1	n	n	52	n	n	n
S=C(SCc1c(Cl)cccc1Cl)N1CCSCC1	x	x	n	x	n	n
COCCN1C(=O)[C@H]2C[C@@]13O[C@H](C1CCCCC1)N=C3CC1c3ccccc3C[C@@]12C (stereo partly specified)	x	x	n	x	n	n
O=C(COC(=O)c1cc(-c2ccc(Cl)s2)nc2ccccc12)NCc1ccco1	n	n	n	n	n	n
O=C(NCC(c1ccccc1)c1ccccc1)[C@H](Cc1c[nH]c2ccccc12)NC1(C(=O)NC2CCCCC2)CCC1	x	x	n	x	x	x
Nc1nnc(SCC(=O)NCCNC(=O)CSc2nnc(N)s2)s1	n	n	n	n	n	n
CN(CC#Cc1ccccc1)C(N)=NC(=O)/C=C/c1cccc(C(F)(F)F)c1	x	x	n	x	n	x
O=C(Nc1nc(-c2ccccc2)cs1)C1CCCN(S(=O)(=O)c2ccccc2)C1 (stereo unspecified)	n	n	44	n	n	n
NC(=O)c1ncn([C@@H]2O[C@H](C(=O)N[C@H](Cc3ccccc3)C(=O)O)[C@@H](O)[C@H]2O)n1	x	x	n	x	n	n
NC(=S)NN=Cc1nccc2c(C(F)(F)F)cccc12	87	93	n	91	n	n
Nc1nc2c(ncn2[C@@H]2O[C@H](C(=O)NCCCc3ccccc3)[C@@H](O)[C@H]2O)c(=O)[nH]1	x	x	n	x	n	n
COc1cccc2c1C(=O)c1c(O)c3c(c(O)c1C2=O)C[C@@](O)(C(=O)CO)C[C@@H]3OC1CC(N)C(O)C(C)O1 (stereo partly specified)	n	78	n	n	n	n
N=c1c2c(-c3ccccc3)c(-c3ccccc3)n(Cc3ccco3)c2ncn1CCCn1ccnc1	n	n	n	68.2	n	n
CCC[C@H]1[C@@H](NC(=O)c2ccc(C)cc2)CC[C@@]23CCCN2C(=O)CCC[C@@H]13	x	x	n	x	x	x
CCOC(=O)CNC(=O)CSc1nnc(-c2ccc(C(C)(C)C)cc2)n1-c1ccc(Cl)cc1	x	x	n	x	n	x
C=CCN=C1NN=C(c2cc(C)n(CC=C)c2C)CS1	71.2	n	76.5	70.3	57.8	n
Cc1ccc(Cc2c(-c3ccco3)nc3ccc(C)cn23)cc1	n	n	n	n	n	n
SMILES	NCOA1 inh	NR5A2 inv ag	NR2F2 inh	SRC3 inh	NCOA2 inhibitor	GalR3 antag
O=C(C1CCCCC1)N1C[C@H](O)[C@@H](n2cc(-c3ccc(F)cc3)nn2)C[C@@H]1c1ccccc1	n	n	n	n	n	n
CN(C)S(=O)(=O)c1cccc(NC(=S)Nc2cccc3cnccc23)c1	n	n	43.5	n	n	n
Cc1cc([N+](=O)[O-])nn1CCCC(=O)Nc1ccc(Cl)cc1Cl	62.1	n	n	n	n	n
CCOc1ccccc1/C=N/NC(=O)c1c(C)nc2ccc(Br)cn12	n	n	n	n	n	n
O=C(Nc1ccccc1Oc1ccccc1)c1cc([N+](=O)[O-])ccc1Cl	n	n	n	n	54.6	n
Cc1ccc(-n2c(Cc3cccs3)nnc2SCC(=O)Nc2cccc3ccccc23)cc1	x	x	n	x	n	x
COC(=O)CCC/C=C1/SCC(NC(=O)c2ccccc2)C1=O (stereo unspecified)	n	n	n	n	n	13
CCc1ccc(-c2nc(CS(=O)CC(=O)NCc3ccco3)c(C)o2)cc1 (stereo unspecified)	n	n	n	n	54.4	n
O=C1c2cccc3c([N+](=O)[O-])ccc(c23)C(=O)N1Cc1cccnc1	n	n	n	n	n	30.3
Cc1ccc(NC(=O)c2ccc(C)cc2)cc1	n	n	n	n	n	n
CC(=NNC(=O)CSc1nnc(-c2ccccc2)n1-c1ccccc1)c1ccc2ccccc2c1	x	x	n	x	n	x
CCOC(=O)c1c(C)nn(-c2ccc(NC(=O)c3c(C)noc3C)cc2)c1C	n	n	n	n	54	n
Cc1ccc(NC2=C/C(=N\S(=O)(=O)c3cccs3)c3ccccc3C2=O)c(C)c1	67	n	x	70	x	x
C#CC(=O)N(c1ccc(OC)c(OC)c1)C(C(=O)NC1CCCC1)c1cccs1 (stereo unspecified)	n	n	n	n	n	n
CCc1ccc(S(=O)(=O)/N=C2\C=C(Nc3ccc(O)cc3)C(=O)c3ccccc32)cc1	88	90	x	89	x	x
CC(=NNC(=S)Nc1ccccc1)c1ccccn1	n	81.3	n	n	n	n
CC(C)(C)C(=O)/C(=C/c1ccc(Cl)cc1)n1cncn1	n	n	n	73	62	n
O=C1C=CC(=C(c2ccc(O)cc2)c2ccc(O)cc2)C=C1	n	81	n	n	n	n
COC(=O)[C@]12C[C@H](CC(=O)NCc3ccc(C)o3)C(=O)N(Cc3ccccc3)C1=C[C@H](C1CCCC1)O[C@@H]2C	x	x	n	x	n	n
COc1ccc(CNC(=O)COC(=O)c2cc(-c3ccc(Cl)s3)nc3ccccc23)cc1	n	n	n	83	n	n
CCOC(=O)[C@]12CCC=C1N(Cc1cccc3ccccc13)C(=O)[C@H](CC(=O)N1CCCC1)C2	x	n	n	x	n	n
Cc1cc(C)cc(C(=O)OCCCN(C)C2CN(Cc3cn(Cc4ccccc4Cl)nn3)S(=O)(=O)C2)c1 (stereo unspecified)	x	x	n	x	n	x
COC(=O)[C@]12C[C@H](CC(=O)NCc3ccc(C)o3)C(=O)N(Cc3ccccc3)C1=C[C@H](C(C)(C)C)O[C@@H]2C	x	x	n	x	n	n
COc1cc(OC)c(OC)cc1CNC(=O)c1cccc(S(=O)(=O)N2CCc3ccccc3C2)c1	n	n	n	n	n	14.3
CCn1c(C)nc2cc(-c3nc4n(n3)Cc3ccccc3-4)ccc21	90.7	94.8	x	85.9	x	x
SMILES	NCOA1 inh	NR5A2 inv ag	NR2F2 inh	SRC3 inh	NCOA2 inhibitor	GalR3 antag
COc1ccc(-n2c(SCC(=O)Nc3ccc(S(=O)(=O)Nc4nccs4)cc3)nnc2-c2ccccc2)cc1	x	x	n	x	n	x
CC(=O)NC(c1cccc([N+](=O)[O-])c1)c1ccc2cccnc2c1O (stereo unspecified)	n	83.1	n	n	n	n
CCCc1cn(-c2ccc3c(c2)[C@@]2(CC(=O)N(C)C2c2ccccc2)C(=O)N3CC(C)C)nn1 (stereo partly specified)	x	x	n	x	n	x
Cc1ccc(N2C(=O)c3cccc4c(N)ccc(c34)C2=O)c2cccnc12	n	n	n	n	n	19.2
CCOC(=O)[C@@]12CCCC=C1N(CCc1ccc(Cl)cc1)C(=O)[C@H]2CC(=O)N1CCC(c2ccccc2)CC1	x	x	n	x	n	x
CNc1cccnc1C=NNC(N)=S	80	n	n	80	n	n
